Laboratory results reported in article PMC5540273 (PLoS ONE, 2017).

How the values were obtained:
Conditions in all cases: concentration: 1 μM, replicates: in singlicate; n = 1
NIM1 = system: T1, NIM1
T1 construct: gene MGC42105

NLK = system: NLK
OSR1 = system: T2, OSR1
T2 construct: gene OXSR1

PAK1 = system: PAK1
PAK2 = system: PAK2
PAK3 = system: PAK3
PAK4 = system: PAK4
PAK6 = system: PAK6
PAK7 = system: PAK7
PCTK1 = system: T3, PCTK1
T3 construct: gene CDK16
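Further: KINOMEscan kinase panel screen.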

Row | SMILES | %Inh (NIM1) [%] | %Inh (NLK) [%] | %Inh (OSR1) [%] | %Inh (PAK1) [%] | %Inh (PAK2) [%] | %Inh (PAK3) [%] | %Inh (PAK4) [%] | %Inh (PAK6) [%] | %Inh (PAK7) [%] | %Inh (PCTK1) [%]
1 | O=C(O)C(F)(F)F.O=C(O)C(F)(F)F.O=c1[nH]ccc2nc(N[C@@H]3CCCNC3)nc(Nc3ccc(S(=O)(=O)N4CCOCC4)cc3)c12 [GSK2177277] | 95.7 | 0 | 92.1 | 99.9 | 99.3 | 100 | 99.6 | 97.9 | 99.9 | 99.9
2 | COc1cc2c(cc1OCCN1CCNCC1)ncc1c3ccc(C#N)cc3[nH]c21 | 66 | 0 | 20 | 0 | 4 | 0 | 0 | 8 | 0 | 16
3 | COc1cc(Nc2nccc(N3CCC(NC(=O)Nc4cccc(C(C)=O)c4)C3)n2)cc(OC)c1OC (centres unmarked) [GSK1379753] | 11 | 21 | 6 | 0 | 0 | 100 | 0 | 7 | 13 | 10
4 | Nc1ncc(-c2cccnc2)c2scc(-c3ccc4c(c3)CCN4C(=O)Cc3ccccc3)c12 [GSK683281] | 11 | 47 | 19 | 18 | 19 | 62 | 18 | 0 | 7 | 1
5 | CCCCc1nn2ncccc2c1-c1ccnc(Nc2ccc(N3CCN(C)CC3)cc2)n1 [GW684941] | 47 | 54 | 12 | 23 | 0 | 0 | 0 | 48 | 1 | 26
6 | Nc1ncc(-c2ccc3nccc(-c4ccncc4)c3c2)cc1S(=O)(=O)N1CCOCC1 [GSK1627798] | 0 | 0 | 0 | 9 | 20 | 5 | 0 | 0 | 0 | 3
7 | Cl.c1ccc(-c2ccc3c(Nc4ccc5[nH]ncc5c4)ccnc3c2)nc1 [GW440137] | 14 | 28 | 5 | 10 | 0 | 0 | 0 | 3 | 0 | 2
8 | O=C(Nc1ccccc1F)NC1CCN(c2ccnc(Nc3ccc(F)cc3)n2)CC1 [GSK1379800] | 32 | 12 | 0 | 1 | 0 | 0 | 0 | 0 | 0 | 0
9 | COCCOCCOc1cc2ncc3c4ccc(C#N)cc4[nH]c3c2cc1OC | 48 | 19 | 0 | 18 | 22 | 21 | 19 | 10 | 1 | 0
10 | Cl.Cl.NCC(C(=O)Nc1cc(Br)c(-c2ccnc3[nH]ccc23)s1)c1ccccc1 (centres unmarked) [GSK1269851] | 11 | 0 | 36 | 17 | 32 | 27 | 0 | 0 | 51 | 11
11 | Cc1ccc(C(=O)Nc2ccc(Nc3ccnc4cc(-c5nccs5)ccc34)cc2O)cc1.Cl [GW494702] | 19 | 0 | 6 | 0 | 0 | 9 | 1 | 0 | 0 | 0
12 | COc1cccc(C2=C(Nc3ccc(Cl)c(C(=O)O)c3)C(=O)NC2=O)c1 [SB-390769] | 100 | 22 | 100 | 30 | 28 | 0 | 0 | 6 | 1 | 0
13 | NCCCC(NC(=O)c1cc(Br)c(-c2ccnc3[nH]ccc23)s1)c1ccccc1.O=C(O)C(F)(F)F.O=C(O)C(F)(F)F (centres unmarked) [GSK1287544] | 15 | 0 | 57 | 2 | 41 | 67 | 2 | 56 | 29 | 10
14 | Cn1cc(-c2ccc3c(c2)CCN3C(=O)Cc2cccc(F)c2)c2c(N)ncnc21 [GSK2603358] | 24 | 0 | 37 | 0 | 0 | 31 | 0 | 0 | 0 | 4
15 | CCc1ccc(-c2ccc3c(c2)-c2c(cnn2C)S(=O)(=O)N3C)cc1 | 0 | 11 | 0 | 0 | 2 | 0 | 1 | 9 | 0 | 0
16 | CC(C)c1nc(-c2cccc(NS(=O)(=O)c3c(F)cccc3F)c2F)c(-c2ccnc(Nc3ccc(N4CCOCC4)nc3)n2)s1 [GSK2008607] | 1 | 97.5 | 0 | 27 | 18 | 93.3 | 0 | 9 | 20 | 99.5

Row | SMILES | %Inh (NIM1) [%] | %Inh (NLK) [%] | %Inh (OSR1) [%] | %Inh (PAK1) [%] | %Inh (PAK2) [%] | %Inh (PAK3) [%] | %Inh (PAK4) [%] | %Inh (PAK6) [%] | %Inh (PAK7) [%] | %Inh (PCTK1) [%]
17 | CN(C)S(=O)(=O)c1cc(-c2ccc3nccc(-c4cccc(S(N)(=O)=O)c4)c3c2)cnc1N [GSK1669921] | 11 | 4 | 0 | 7 | 21 | 39 | 1 | 3 | 0 | 5
18 | Cn1cc(-c2ccc3c(c2)CCN3C(=O)Cc2cccc(Cl)c2)c2c(N)ncnc21 [GSK2606590] | 0 | 0 | 16 | 17 | 22 | 46 | 0 | 0 | 9 | 0
19 | Clc1ccc(-c2nn3ncccc3c2-c2ccnc(Nc3ccc4c(c3)OCCO4)n2)cc1 [GW829116] | 0 | 61 | 0 | 0 | 28 | 0 | 0 | 2 | 0 | 0
20 | CN(c1ccc(NC(=O)Nc2cc(C(F)(F)F)ccc2F)cc1)c1ccnc(Nc2ccc(S(N)(=O)=O)cc2)n1 [GW809893] | 0 | 78 | 6 | 2 | 11 | 23 | 2 | 10 | 0 | 69
21 | Cl.c1ccc(-c2ccc3c(Nc4ccc5[nH]ccc5c4)ccnc3c2)nc1 [GW440138] | 29 | 36 | 4 | 0 | 0 | 0 | 0 | 0 | 0 | 0
22 | Cl.Cl.NCC(NCc1ccc(-c2ccnc3[nH]ccc23)s1)c1ccccc1 (centres unmarked) [GSK1321565] | 0 | 8 | 10 | 0 | 0 | 69 | 0 | 2 | 0 | 0
23 | COc1ccc(Nc2nccc(N3CCC(NC(=O)Nc4cccc(OC)c4)C3)n2)cc1 (centres unmarked) [GSK1379742] | 22 | 0 | 0 | 44 | 27 | 0 | 0 | 0 | 0 | 4
24 | O=c1[nH]cc(-c2ccc(N3CCOCC3)cc2)c2sc(-c3cn[nH]c3)cc12 [GSK2276055] | 30 | 0 | 1 | 8 | 26 | 0 | 0 | 17 | 31 | 4
25 | Cc1occc1-c1ncc(OC[C@@H](N)Cc2c[nH]c3ccccc23)cc1-c1ccc2[nH]nc(C)c2c1.O=C(O)C(F)(F)F [GSK682037] | 33 | 39 | 8 | 97.5 | 68 | 32 | 2 | 15 | 36 | 0
26 | O=C(Nc1n[nH]c2nc(-c3ccc(O)cc3)ccc12)C1CC1 [SB-710363] | 0 | 92.1 | 0 | 0 | 72 | 0 | 0 | 0 | 11 | 61
27 | Cc1ccc(C)c(NC(=O)NC2CCN(c3ccnc(Nc4ccc(F)cc4)n3)C2)c1 (centres unmarked) [GSK1379720] | 43 | 4 | 0 | 4 | 2 | 14 | 0 | 0 | 0 | 0
28 | Nc1ncnc2c1nc(-c1ccccc1)n2-c1ccccc1 [SKF-97293] | 66 | 0 | 39 | 29 | 56 | 27 | 16 | 8 | 0 | 9
29 | Cn1cc(-c2[nH]c3cc(NC(=O)[C@H](N)C4CCCCC4)cc4c3c2C=NNC4=O)cn1 | 96.8 | 0 | 17 | 27 | 25 | 83 | 99.5 | 99.2 | 97.9 | 8
30 | FC(F)(F)c1ccc(/C=C/c2cncnc2Nc2ccc3[nH]c(Cc4ccccc4)nc3c2)cc1 [GW709199] | 0 | 9 | 0 | 4 | 16 | 0 | 0 | 0 | 0 | 0
31 | COc1ccc(-c2coc3ccc(-c4nnc(SCc5ccc(OC)c(C(F)(F)F)c5)o4)cc23)cc1 | 0 | 10 | 3 | 0 | 3 | 22 | 1 | 17 | 3 | 0
32 | c1ccc(-c2cnc3nccnn23)cc1 [AH20685] | 0 | 0 | 0 | 13 | 20 | 2 | 0 | 0 | 0 | 7
